# Test results: the supplement of paper PMC8728848
# This excerpt belongs to a sample that is enriched for the strongest signals.
# Assays:
# Assay in all cases: glycan array binding signal (z-score within array); higher = stronger binding
# Details in all cases: glycan notation: IUPAC condensed, linker removed
# Man(a1-3)[Man(a1-6)]Man = target: Man(a1-3)[Man(a1-6)]Man
# How it was run: (§1)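 Columns mapping to the same glycan were averaged after glycan names were converted to IUPAC-condensed notation. The data come from 3228 arrays in the Consortium for Functional Glycomics database, limited to those with an available protein sequence. Binding is reported as a within-array Z-score averaged across arrays of one protein sequence and across linkers.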
# [1] = target: Man(a1-3)[Man(a1-6)]Man(a1-6)[Man(a1-2)Man(a1-3)]Man(b1-4)GlcNAc(b1-4)GlcNAc
# How it was run: as §1
# [2] = target: Man(a1-3)[Man(a1-6)]Man(a1-6)[Man(a1-3)]Man
# How it was run: as §1
# Neu5Ac(a2-3)Gal = target: Neu5Ac(a2-3)Gal
# How it was run: as §1
# [3] = target: Neu5Ac(a2-3)Gal(b1-3)GalNAc(b1-4)[Neu5Ac(a2-8)Neu5Ac(a2-3)]Gal(b1-4)Glc
# How it was run: as §1
# [4] = target: Neu5Ac(a2-3)Gal(b1-4)GlcNAc
# How it was run: as §1
# [5] = target: Neu5Ac(a2-3)Gal(b1-4)GlcNAc(b1-2)Man(a1-3)[GlcNAc(b1-2)Man(b1-4)GlcNAc(b1-2)Man(a1-6)]Man(b1-4)GlcNAc(b1-4)GlcNAc
# How it was run: as §1
# [6] = target: Neu5Ac(a2-3)Gal(b1-4)GlcNAc(b1-3)Gal(b1-4)GlcNAc(b1-3)Gal(b1-4)GlcNAc
# How it was run: as §1
# [7] = target: Neu5Ac(a2-6)GlcNAc(b1-4)GlcNAc(b1-4)GlcNAc
# How it was run: as §1
# [8] = target: Neu5Ac9Ac(a2-3)Gal(b1-4)GlcNAc
# How it was run: as §1
# [9] = target: Neu5Ac9Ac(a2-6)Gal(b1-4)GlcNAc
# How it was run: as §1
binder,measurement,setting,value
"ConA (Canavalia ensiformis), P02866 (protein) MAISKKSSLFLPIFTFITMFLMVVNKVSSSTHETNALHFMFNQFSKDQKDLILQGDATTGTDGNLELTRVSSNGSPQGSSVGRALFYAPVHIWESSAVVASFEATFTFLIKSPDSHPADGIAFFISNIDSSIPSGSTGRLLGLFPDANVIRNSTTIDFNAAYNADTIVAVELDTYPNTDIGDPSYPHIGIDIKSVRSKKTAKWNMQNGKVGTAHIIYNSVDKRLSAVVSYPNADSATVSYDVDLDNVLPEWVRVGLSASTGLYKETNTILSWSFTSKLKSNEIPDIATVV",glycan array binding signal (z-score),Man(a1-3)[Man(a1-6)]Man,5.51
same,glycan array binding signal (z-score),[1],4.75
same,glycan array binding signal (z-score),[2],4.27
same,glycan array binding signal (z-score),Neu5Ac(a2-3)Gal,-0.283
same,glycan array binding signal (z-score),[3],-0.248
same,glycan array binding signal (z-score),[4],-0.29
same,glycan array binding signal (z-score),[5],-0.041
same,glycan array binding signal (z-score),[6],-0.269
same,glycan array binding signal (z-score),[7],-0.184
same,glycan array binding signal (z-score),[8],-0.009
same,glycan array binding signal (z-score),[9],-0.243
